High-throughput results from PubChem BioAssay.
FBPA Giardia inh: Giardia lamblia aldolase inhibition. purified Giardia FBPA. AID 2451. 0.71% of 290,000 active. Potency, µM (series often up to 59.6 µM), without a hit: top-dose activity, negative = inhibition, actives largely listed as inhibitors. A8B2U2; note: nearly all actives have a fitted effect of over 55% in size
Target sequence (A8B2U2 whole entry, looked up): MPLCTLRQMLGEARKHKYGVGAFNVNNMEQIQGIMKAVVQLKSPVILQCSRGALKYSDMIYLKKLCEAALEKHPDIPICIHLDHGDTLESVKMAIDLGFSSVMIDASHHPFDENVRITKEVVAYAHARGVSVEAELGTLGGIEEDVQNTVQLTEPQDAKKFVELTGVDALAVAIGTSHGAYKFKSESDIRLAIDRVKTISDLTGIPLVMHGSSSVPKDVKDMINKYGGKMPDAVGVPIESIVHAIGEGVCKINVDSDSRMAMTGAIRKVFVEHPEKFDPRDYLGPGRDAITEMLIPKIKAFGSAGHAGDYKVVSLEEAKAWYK
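40 nM FBPA preincubated 10 min at RT with compound (up to 57.5 uM final), then substrate plus GAPDH/TPI/NAD/arsenate coupling and diaphorase/resazurin added. Fluorescence read after 20 min at RT, 525/598 nm.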
AmpC no deterg: AmpC beta-lactamase inhibition without detergent. AmpC nitrocefin hydrolysis, absorbance 480 nm, 0.0001% Triton. AID 485341. 0.52% of 330,000 active. P00811. Potency, µM (titrated, usually from 57.1 µM), for inactives: at the top dose activity change, negative = inhibition, hits mostly inhibitors;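 note: plate controls were no compound for no effect and no enzyme for full effect; nearly all actives have a fitted effect of over 20% in size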
Target sequence (P00811 whole entry, looked up): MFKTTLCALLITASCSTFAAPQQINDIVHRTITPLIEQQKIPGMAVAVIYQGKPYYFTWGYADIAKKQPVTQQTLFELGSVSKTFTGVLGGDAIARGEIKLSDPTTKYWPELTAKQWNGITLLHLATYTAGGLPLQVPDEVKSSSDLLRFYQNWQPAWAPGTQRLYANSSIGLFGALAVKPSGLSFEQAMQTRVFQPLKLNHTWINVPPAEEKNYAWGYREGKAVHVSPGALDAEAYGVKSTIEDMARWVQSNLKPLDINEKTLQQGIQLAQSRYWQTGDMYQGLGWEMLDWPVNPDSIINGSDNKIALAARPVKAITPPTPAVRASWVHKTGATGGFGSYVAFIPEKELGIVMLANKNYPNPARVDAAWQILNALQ
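AmpC (5.3 nM in the dispensed reagent) in 20 mM phosphate pH 7.0 with 0.01% (detergent screen) or 0.0001% Triton X-100 was preincubated with compounds for 15 min at room temperature. Nitrocefin was then added from an 800 uM solution, and hydrolysis was followed at 480 nm.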
AMA1-RON2 inh: inhibitors of Plasmodium falciparum AMA1-RON2 interaction. AlphaScreen AMA1-biotinylated RON2 peptide binding. Potency, µM (top dose mostly 58.2 µM), inactives show at the highest dose activity change, negative = inhibition, usual class: inhibitors. 0.2% of 360,000 active. AID 720542;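 note: 0% = vehicle wells and -100% = peptide control; nearly all actives have a fitted effect of over 45% in size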
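AMA1 (3D7) with his tag at 25 nM final met compounds first, then biotinylated RON2 peptide at 25 nM; detection used donor plus acceptor beads, 10 µg/mL apiece, read by AlphaScreen after 30 min at room temperature.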
AmpC detergent: inhibitors of E. coli AmpC beta-lactamase with detergent | AmpC hydrolysis of nitrocefin, absorbance 480 nm, 0.01% Triton | AID 485294 | P00811 | Potency, µM (series often up to 114 µM), for inactives: at the highest dose activity change, negative = inhibition, actives largely listed as inhibitors | 0.041% of 370,000 active;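 note: 0% = no-compound wells and -100% = no-enzyme wells; nearly all actives have a fitted effect of over 25% in size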
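AmpC (5.3 nM in the dispensed reagent) in 20 mM phosphate pH 7.0 with 0.01% (detergent screen) or 0.0001% Triton X-100 was preincubated with compounds for 15 min at room temperature. Nitrocefin was then added from an 800 uM solution, and hydrolysis was followed at 480 nm.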
* marks the source's active call; other numbers are inactive results; ? = inconclusive; . = not tested or not shown; [ ] = dose if it differs, or a comment. Only some compounds are listed: those with a hit (about 1.1% of all), similar ones and a draw of the others. Calls come from the whole dose curve; as a rule, active = well fitted curve in the direction sought with a large enough effect; inconclusive = small, poorly fitted or top-dose-only effect, or another doubt; inactive = no such curve, though single readings can be large; an effect the other way counts as inactive or inconclusive. Unless noted, % is set by controls: 0 for no effect and ±100 for the full control effect; potency is the fitted concentration of half-maximal effect.

SMILES | FBPA Giardia inh | AmpC no deterg | AMA1-RON2 inh | AmpC detergent
CCCC(=O)Nc1c(C(=O)OCC)[nH]c2ccccc12 | -3.3% | 20µM* | 0.4% | 5.1%
COc1cccc(CNC(=O)C(=O)NCC(c2ccco2)S(=O)(=O)c2cccs2)c1 (centres undefined) | . | . | . | 0.2%
CCC(C)N1CC23C=CC(O2)C(C(=O)OC)C3C1=O (centres undefined) | 1.8% | 22.4µM* | -2.5% | 2.3%
C#CCN(C[C@@H]1[C@@H](OC(=O)NCc2ccc(OC)c(OC)c2)[C@@H](OC(=O)NCc2ccc(OC)c(OC)c2)CN(C(=O)OC(C)C)N1C(=O)OC(C)C)S(=O)(=O)c1ccc(C)cc1 | . | . | 0.1% | .
Cc1csc(N=Nc2ccc(N(C)C)cc2)[n+]1[O-] | . | . | 14.1µM* | .
CCOc1ccccc1NC(c1nnc(-c2ccccc2)o1)c1ccc(F)cc1Cl (centres undefined) | . | . | . | -2.3%
S=C1NC2=C(CCC/C2=C\c2ccc(Cl)cc2)C(c2ccc(Cl)cc2)N1 (centres undefined) | -0.9% | -53.0% | 37.9% | 0.2%
[O-]/C(=C(\C(=S)Nc1cccc2ccccc12)[n+]1ccccc1)c1ccc2c(c1)OCCO2 | 9.98µM* | -3.6% | -11.8% | -8.6%
COc1ccc(/C=C2\SC(=O)N(CC(=O)NNC(=O)c3ccccc3O)C2=O)cc1 | 3.7% | 11.2µM* | 12.2% | -5.1%
CC(=O)NCCC(=O)Nc1cc(S(=O)(=O)N2CCOCC2)ccc1Oc1ccccc1 | 6.1% | 34.8% | 0.0% | ?
CCOC(=O)C1CCN(Cc2ccc(O)c3ncccc23)CC1 | ? | -13.3% | 9.47µM* | -7.3%
CCC(C)Sc1nc2c(cnn2-c2ccc(C)c(C)c2)c(=O)[nH]1 (centres undefined) | -2.2% | 39.8µM* | -1.8% | -14.5%
CN(C)c1ccc(C(=S)N2CCN(c3ccc([N+](=O)[O-])cc3)CC2)cc1 | 7.92µM* | -31.4% | -3.8% | -4.1%
Cc1ccc(NC(=O)Cn2c(/C=C/c3ccccc3)nc3ccccc32)cc1C | 6.3% | 8.91µM* | -1.9% | 3.6%
CNC(=O)C1CCC(=O)N1Cc1c[nH]c2ccccc12 (centres undefined) | . | . | 31.9% | .
COc1cccc(-n2c(SCc3ccc(F)cc3)nc3c([nH]c4ccccc43)c2=O)c1 | . | . | . | 6.3%
COCc1cc(C)nc(OCC(=O)N/N=C/c2ccc(-c3cc([N+](=O)[O-])ccc3C)o2)c1C#N | 0.2% | -10.3% | 0.0% | 3.6%
O=C(c1ccco1)N1CCN=C1SCc1ccc(F)cc1 | 0.8% | 8.91µM* | 24.8% | ?
Cc1ccc(NS(=O)(=O)c2cccc(C(=O)NNC(=O)c3cccn3C)c2)c(C)c1 | . | 15.8µM* | 40.1% | 1.2%
CC(=O)Nc1ccc(S(=O)(=O)N2CCSc3ccccc32)cc1 | . | -19.9% | -2.7% | .
CC1CCCC(C)N1/N=C/C=C/c1ccccc1[N+](=O)[O-] (centres undefined) | 0.9% | -14.2%[11.4 µM] | 15.8µM* | -11.3%
O=C(Nc1nccs1)c1cnccn1 | -19.9% | -8.6% | 90.1% | ?
Cc1ccc2nc(NC(=O)Cn3cc4c(n3)CCCCC4)sc2c1 | ? | 2.82µM* | 22.4% | ?
CCc1nnc(NC(=O)CSc2nnc3ncccn23)s1 | -4.4% | 0.316µM* | 16.3% | 4.1%
CCOC(=O)c1c(C)oc2c1c(C=NCCO)c(O)c1ccccc12 | 1.99µM* | 244.4% | 77.4% | 0.2%
SMILES | FBPA Giardia inh | AmpC no deterg | AMA1-RON2 inh | AmpC detergent
O=C(NCCN1CCC(n2c(=O)[nH]c3ccccc32)CC1)C(c1ccccc1)c1ccccc1 | . | . | -16.1% | .
Cc1ccc(CN2CCN(/N=C\c3cccc([N+](=O)[O-])c3)CC2)cc1 | -3.5% | 12.1% | 14.1µM* | -2.8%
COc1ccc(CNc2ncnc3c2c(-c2ccccc2)cn3-c2ccc(C)c(Cl)c2)cc1 | . | . | . | -4.6%
COc1ccc(-c2nc(-c3ccccn3)ncc2S(C)(=O)=O)cc1 | 8.6% | -9.8% | 75.2% | ?
COC(=O)C1=C(C)NC(C)=C(C(=O)OCC(C)C)C1c1ccccc1[N+](=O)[O-] (centres undefined) | . | . | 14.1µM* | .
COc1cccc(CN(C)CC(=O)Nc2cccc(S(=O)(=O)N(C)c3ccccc3)c2)c1OC | . | . | 5.8%[11.6 µM] | .
O=C1NC(=O)C(=Cc2ccccc2[N+](=O)[O-])C(=O)N1 | . | . | -5.4% | .
O=C(O)c1cc(O)c2c(c1)[C@@H]([C@H]1c3cc(C(=O)O)cc(O)c3C(=O)c3c(O[C@@H]4O[C@H](CO)[C@@H](O)[C@H](O)[C@H]4O)cccc31)c1cccc(OC3O[C@H](CO)[C@@H](O)[C@H](O)[C@H]3O)c1C2=O (some centres undefined) | . | 1.41µM* | ? | ?
CC(=O)c1ccc(NC(=O)COC(=O)c2ccccc2N=Nc2ccc(N(C)C)cc2)cc1 | 0.8% | 13.5% | 11.2µM* | -0.3%
COc1ccc(Cl)c2sc(NC(=O)c3ccc(S(=O)(=O)N4CCCC4)cc3)nc12 | . | . | . | 15.7%
COc1ccc(N2CSC3=C(C#N)C(c4cc(OC)ccc4OC)CC(=O)N3C2)c(OC)c1 (centres undefined) | 1.58µM* | -13.8% | 44.2% | ?
COc1cccc2c(=O)c3cccc(N)c3[nH]c12 | 1.77µM* | -5.5% | 0.0%[11.6 µM] | -10.9%
Cc1noc(Cn2c(=O)c3ccccc3n(CC(=O)Nc3cccc(Cl)c3C)c2=O)n1 | . | . | . | 1.3%
COc1cccc2cc(-c3nc(-c4ccc(Cl)cc4)cs3)c(=O)oc12 | . | . | . | 7.7%
N#C/C(=C/c1ccc(N2CCCCC2)cc1)c1cccc(F)c1 | -4.0% | -20.3% | 15.8µM* | ?
COc1ccc(C2CC(=O)N3CN(c4ccc(C)c(Cl)c4)CSC3=C2C#N)cc1OC (centres undefined) | 5µM* | -16.3% | 34.2% | -17.1%
Cn1c(SCc2nc3ccccc3c(=O)[nH]2)nc2ccccc21 | 0.0% | -22.7% | 0.0% | 0.5%
CN(C)c1ccc(CNC(=O)C2CCCN(S(=O)(=O)c3ccc4c(ccn4C)c3)C2)cc1 (centres undefined) | . | . | . | 10.6%
Cc1cnc(NC(=O)CSc2nnc3ncccn23)s1 | -29.9% | -12.2% | -5.8% | 7.3%
Cc1ccc(S(=O)(=O)Nc2ccc(NS(=O)(=O)c3ccc(C)cc3)c3ncccc23)cc1 | -11.0% | . | . | .
CN(CCCNC(=O)Cn1cc2c(n1)CCCC2)C1CCCCC1 | -2.5% | -4.4% | 9.4% | -14.3%
c1ccc(CNc2ccc3c(c2)ncn3C2CCCCC2)nc1 | 0.6% | 7.08µM* | ? | ?
Cc1cc(C)nc(N/N=C/c2ccccc2OCc2ccccc2)n1 | -6.6% | -49.5% | 37.7% | -4.8%
CC(C)CCNC(=O)Cn1cc2c(n1)CCCCC2 | 0.9% | 44.7µM* | -6.2% | ?
O=C(O)CP(=O)(O)O | -15.4% | -27.0% | 9.8% | 0.0%
O=c1oc2ccccc2c2c1C1O[C@](c3ccsc3)(Cc3ccccc31)O2 | 18.1%[12.9 µM] | 4.47µM* | . | -11.2%[22.9 µM]
